From PubChem BioAssay (NCATS)
Results filed as inconclusive are left out. Calls of active or inactive are those of the source. Unless noted, the call rests on the fitted dose curve.

Key:
[1] = qHTS for Inhibitors of the Functional Ribonucleoprotein Complex (vRNP) of Lassa (LASV) Arenavirus: LASV Primary Screen - GLuc reporter signal (AID 1347082; calls by dose curve; tested in HEK293 reporter line; further: nearly all actives have a fitted effect of over 60% in size)
[2] = qHTS for Inhibitors of the Functional Ribonucleoprotein Complex (vRNP) of Lassa (LASV) Arenavirus: Viability assay - alamar blue signal for LASV Primary Screen (AID 1347083; calls by dose curve; tested in HEK293 reporter line; further: nearly all actives have a fitted effect of over 80% in size)
[3] = qHTS for Inhibitors of the Functional Ribonucleoprotein Complex (vRNP) of Lymphocytic Choriomeningitis Arenaviruses (LCMV): Viability assay - alamar blue signal for LCMV Primary Screen (AID 1347085; calls by dose curve; tested in HEK293 reporter line; further: nearly all actives have a fitted effect of over 80% in size)
[4] = target: Nucleoprotein (Lymphocytic choriomeningitis virus (strain Armstrong)) (UniProt P09992); experiment: qHTS for Inhibitors of the Functional Ribonucleoprotein Complex (vRNP) of Lymphocytic Choriomeningitis Arenaviruses (LCMV): LCMV Primary Screen - GLuc reporter signal (AID 1347086); further: nearly all actives have a fitted effect of over 70% in size
Nucleoprotein (Lymphocytic choriomeningitis virus (strain Armstrong)), sequence (P09992 whole entry, looked up): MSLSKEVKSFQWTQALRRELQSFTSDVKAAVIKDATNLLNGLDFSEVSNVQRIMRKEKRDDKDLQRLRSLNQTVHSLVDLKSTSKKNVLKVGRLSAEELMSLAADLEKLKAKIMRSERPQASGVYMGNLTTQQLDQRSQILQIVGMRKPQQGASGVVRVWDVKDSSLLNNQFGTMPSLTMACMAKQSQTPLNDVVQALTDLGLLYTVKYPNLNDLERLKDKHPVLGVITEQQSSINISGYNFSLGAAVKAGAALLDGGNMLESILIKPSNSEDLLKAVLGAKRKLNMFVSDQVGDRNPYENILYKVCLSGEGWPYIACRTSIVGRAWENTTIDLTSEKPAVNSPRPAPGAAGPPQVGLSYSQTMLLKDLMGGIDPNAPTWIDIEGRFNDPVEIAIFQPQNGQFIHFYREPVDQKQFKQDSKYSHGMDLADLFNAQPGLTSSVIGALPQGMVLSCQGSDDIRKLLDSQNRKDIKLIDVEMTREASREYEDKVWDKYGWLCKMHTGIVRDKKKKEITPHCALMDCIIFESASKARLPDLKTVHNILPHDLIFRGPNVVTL

Measured: Potency
Further: series mostly up to about 57 µM.

CCCCOCCOC(=O)c1cccnc1
inactive: all assays above

O=C(O)c1[nH]n(-c2ccc(S(=O)(=O)O)cc2)c(=O)c1N=Nc1ccc(S(=O)(=O)O)cc1
inactive: all assays above

CC(=O)Nc1ccc(S(=O)(=O)Nc2cc(C)on2)cc1
inactive: all assays above

NCCNCCNCCN
inactive: all assays above

CCCCOC(=O)CC(CC(=O)OCCCC)(OC(C)=O)C(=O)OCCCC
inactive: all assays above

CCN1CCCC1CNC(=O)c1cc(S(=O)(=O)CC)c(N)cc1OC (stereo not drawn)
inactive: all assays above

Cc1cc(C(C#N)c2ccc(Cl)cc2)c(Cl)cc1NC(=O)c1cc(I)cc(I)c1O (stereo not drawn)
inactive: all assays above

CC(=O)Nc1ccc(C(=O)O)cc1
inactive: all assays above

NC(=O)c1cc[n+](CC2=C(C(=O)[O-])N3C(=O)[C@@H](NC(=O)Cc4cccs4)[C@H]3SC2)cc1
inactive: all assays above

CC(CSC(=O)c1ccccc1)C(=O)N1C[C@@H](Sc2ccccc2)C[C@H]1C(=O)O (stereo partly drawn)
inactive: all assays above

CO[C@@H]1[C@@H](OC(N)=O)[C@@H](O)[C@H](Oc2ccc3c(O)c(NC(=O)c4ccc(O)c(CC=C(C)C)c4)c(=O)oc3c2C)OC1(C)C
inactive: all assays above

CCCC(=O)Nc1ccc(O)c(C(C)=O)c1
inactive: all assays above
